# Results published in PubChem BioAssay.
# Active and inactive are the calls of the source.
# Key:
# [1] = optical density shifts of acrAB sulA E. coli – strain DRC41, OD650, 48 h, E. coli filamentation inducer project, primary screen (AID 1152); conditions: higher = more signal, called active from +8 up or from −8 down;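 also: E. coli MC1000 strain DRC41 lacking acrAB efflux pump and sulA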
# [2] = probe aLefty1 binding on compound microarray – biochemical, small-molecule microarray, 635/667 nm fluorescence, primary screen (AID 1153); conditions: higher = more signal;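 also: score merges spot fluorescence with signal-to-noise ratio from the scanned slide images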
# [3] = plasmodial surface anion channel blockers, osmotic lysis – cell-based, P. falciparum Indochina, OD700, 1 h, primary screen (AID 1154); conditions: P. falciparum Indochina infected RBC osmotic lysis, higher = more signal, called active from +8 up or from −8 down
# [4] = plasmodial surface anion channel blockers, osmotic lysis – cell-based, P. falciparum Indochina, OD700, 2 h, primary screen (AID 1155);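 also: lysis reports solute entry through the parasite surface anion channel PSAC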; conditions: P. falciparum Indochina infected erythrocytes, higher = more signal, called active from +8 up or from −8 down
# [5] = changes in parasitized red cell lysis, either direction – P. falciparum Indochina, OD700, 3 h, PSAC antagonist project, primary screen (AID 1156); conditions: P. falciparum-infected erythrocytes, osmotic lysis, higher = more signal, called active from +8 up or from −8 down
# [6] = plasmodial surface anion channel blockers, osmotic lysis – cell-based, P. falciparum Indochina, OD700, 18 h, primary screen (AID 1157); conditions: P. falciparum Indochina infected erythrocytes, osmotic lysis OD700, 18 h; higher = more signal, called active from +8 up or from −8 down
# [7] = S6 kinase pathway phospho-S6 level changes – cell-based, A549, cytoblot, luminescence, serum-stimulated, primary screen (AID 1158); conditions: 5 h, higher = more signal;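 also: serum-stimulated A549 lung adenocarcinoma cells; signal is phosphorylated S6 detected by cytoblot immunostaining with HRP secondary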
# [8] = biological target: NADPH oxidase 2 (Homo sapiens) (UniProt P04839); test: compounds shifting NOX2 Amplex Red fluorescence – cell-based, HEK293-NOX2, PMA-stimulated, NOX inhibitor project, primary screen (AID 1159); conditions: 45 min, higher = more signal, called active from +8 up or from −8 down; also: test concentration not given here
# [9] = biological target: NADPH oxidase 4 (Homo sapiens) (UniProt Q9NPH5); test: compounds shifting NOX4 Amplex Red fluorescence – cell-based, HEK293-NOX4, tetracycline-induced, NOX inhibitor project, primary screen (AID 1160); conditions: HEK293-NOX4, Amplex Red H2O2 fluorescence, 45 min; higher = more signal, called active from +8 up or from −8 down
# [10] = biological target: NADPH oxidase 5 (Homo sapiens) (UniProt Q96PH1); test: compounds shifting NOX5 Amplex Red fluorescence – cell-based, HEK293-NOX5, NOX inhibitor project, primary screen (AID 1161); conditions: HEK293-NOX5, ionomycin, 45 min, higher = more signal
# [11] = compound effects on lung adenocarcinoma cell viability – A549, calcein-AM fluorescence, 48 h, basal, profiling panel (AID 1162); conditions: higher = more signal; also: test concentration not given here
# [12] = compound effects on differentiated 3T3-L1 adipocyte viability – cell-based, 3T3-L1 adipocytes, calcein-AM fluorescence, 48 h, basal, profiling panel (AID 1163); conditions: 3T3-L1 adipocytes viability, higher = more signal; also: test concentration not given here
# [13] = compound effects on hepatocellular carcinoma cell viability – HepG2, calcein-AM fluorescence, 48 h, basal, profiling panel (AID 1164); conditions: higher = more signal; also: test concentration not given here
# [14] = compound effects on multiple myeloma cell viability – MM1S, calcein-AM fluorescence, 48 h, basal, profiling panel (AID 1165); conditions: higher = more signal; also: test concentration not given here
# [15] = calcein-AM signal in unstimulated myeloma cells – cell-based, calcein-AM fluorescence, 48 h, PK04 Diversity Set, profiling panel (AID 1166); conditions: RPMI8226 myeloma viability, higher = more signal;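 also: cells grown under basal conditions without added stimulus; test concentration not given here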
# [16] = JC-1 mitochondrial signal, unstimulated HepG2 cells – cell-based, JC-1 fluorescence, 24 h, 100 nL compound, profiling panel (AID 1167); conditions: HepG2 mitochondrial potential, higher = more signal; also: test concentration not given here
# [17] = JC-1 mitochondrial signal, unstimulated adipocytes – cell-based, JC-1 fluorescence, 3T3-L1 adipocytes, 24 h, 100 nL compound, profiling panel (AID 1168); conditions: JC-1 mitochondrial fluorescence, higher = more signal, called active from +8 up or from −8 down; also: test concentration not given here
# [18] = JC-1 mitochondrial signal, unstimulated myeloma cells – cell-based, JC-1 fluorescence, RPMI8226, 24 h, 100 nL compound, profiling panel (AID 1169); conditions: JC-1 mitochondrial potential fluorescence, higher = more signal; also: test concentration not given here
# [19] = JC-1 mitochondrial signal, unstimulated MM1S myeloma – cell-based, JC-1 fluorescence, 24 h, 100 nL compound, profiling panel (AID 1170); conditions: MM1S mitochondrial potential, higher = more signal; also: test concentration not given here
# [20] = resazurin metabolic signal in A549 cells – cell-based, resazurin fluorescence, 24 h, PK04 Diversity Set, profiling panel (AID 1171); conditions: A549 viability, higher = more signal, called active from +8 up or from −8 down; also: test concentration not given here
# Chain of NADPH oxidase 2 (Homo sapiens) (P04839 whole entry, looked up): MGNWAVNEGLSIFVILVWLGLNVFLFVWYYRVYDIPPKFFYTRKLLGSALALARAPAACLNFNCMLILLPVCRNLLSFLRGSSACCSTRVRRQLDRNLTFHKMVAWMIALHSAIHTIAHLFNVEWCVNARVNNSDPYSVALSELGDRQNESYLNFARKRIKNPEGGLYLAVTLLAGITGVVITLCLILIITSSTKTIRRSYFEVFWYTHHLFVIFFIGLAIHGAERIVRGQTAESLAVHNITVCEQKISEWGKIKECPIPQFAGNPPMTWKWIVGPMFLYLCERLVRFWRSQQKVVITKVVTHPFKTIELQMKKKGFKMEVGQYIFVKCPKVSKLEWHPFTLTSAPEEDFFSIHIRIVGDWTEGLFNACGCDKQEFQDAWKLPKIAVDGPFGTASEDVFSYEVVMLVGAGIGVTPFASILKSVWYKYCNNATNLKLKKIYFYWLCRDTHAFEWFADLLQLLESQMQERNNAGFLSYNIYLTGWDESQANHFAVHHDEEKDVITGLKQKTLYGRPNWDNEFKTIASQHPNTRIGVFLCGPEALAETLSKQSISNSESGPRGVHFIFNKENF
# Chain of NADPH oxidase 5 (Homo sapiens) (Q96PH1 whole entry, looked up): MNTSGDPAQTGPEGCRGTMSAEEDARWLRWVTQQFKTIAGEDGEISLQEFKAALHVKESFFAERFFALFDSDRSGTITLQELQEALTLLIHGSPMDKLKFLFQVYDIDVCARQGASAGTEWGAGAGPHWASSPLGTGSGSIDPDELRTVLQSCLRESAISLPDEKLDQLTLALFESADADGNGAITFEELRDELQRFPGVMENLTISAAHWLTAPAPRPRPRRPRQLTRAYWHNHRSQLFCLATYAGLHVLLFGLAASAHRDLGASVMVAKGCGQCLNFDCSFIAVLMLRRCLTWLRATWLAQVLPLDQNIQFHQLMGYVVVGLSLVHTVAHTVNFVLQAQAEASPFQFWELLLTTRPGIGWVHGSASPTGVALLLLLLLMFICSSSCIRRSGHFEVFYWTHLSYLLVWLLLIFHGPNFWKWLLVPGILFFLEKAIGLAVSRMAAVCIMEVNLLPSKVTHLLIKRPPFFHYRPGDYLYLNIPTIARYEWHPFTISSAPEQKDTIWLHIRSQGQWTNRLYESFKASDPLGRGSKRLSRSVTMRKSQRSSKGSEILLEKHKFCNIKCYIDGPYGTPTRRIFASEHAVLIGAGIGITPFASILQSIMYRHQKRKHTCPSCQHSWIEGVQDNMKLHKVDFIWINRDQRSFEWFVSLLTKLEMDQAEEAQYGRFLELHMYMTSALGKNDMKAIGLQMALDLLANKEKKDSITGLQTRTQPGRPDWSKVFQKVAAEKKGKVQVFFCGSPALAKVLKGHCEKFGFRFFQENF
# Chain of NADPH oxidase 4 (Homo sapiens) (Q9NPH5 whole entry, looked up): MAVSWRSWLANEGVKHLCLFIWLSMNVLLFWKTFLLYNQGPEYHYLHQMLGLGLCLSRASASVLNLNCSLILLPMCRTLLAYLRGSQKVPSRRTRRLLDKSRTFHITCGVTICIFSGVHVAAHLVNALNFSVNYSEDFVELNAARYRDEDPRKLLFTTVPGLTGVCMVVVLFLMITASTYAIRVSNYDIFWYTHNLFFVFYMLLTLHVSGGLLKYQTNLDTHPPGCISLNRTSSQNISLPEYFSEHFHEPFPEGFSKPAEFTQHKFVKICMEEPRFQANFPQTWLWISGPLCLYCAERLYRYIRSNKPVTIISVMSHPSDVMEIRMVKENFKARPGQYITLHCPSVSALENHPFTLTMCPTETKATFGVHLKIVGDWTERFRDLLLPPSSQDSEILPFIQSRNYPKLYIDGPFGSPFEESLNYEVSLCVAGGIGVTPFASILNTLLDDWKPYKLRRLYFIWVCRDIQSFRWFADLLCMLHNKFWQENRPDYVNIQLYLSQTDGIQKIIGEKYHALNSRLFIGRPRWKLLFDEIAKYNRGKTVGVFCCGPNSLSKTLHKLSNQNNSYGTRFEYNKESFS
SMILES,z-score [1],composite z-score [2],z-score [3],z-score [4],z-score [5],z-score [6],z-score [7],z-score [8],z-score [9],z-score [10],z-score [11],z-score [12],z-score [13],z-score [14],z-score [15],z-score [16],z-score [17],z-score [18],z-score [19],z-score [20]
CC(C)=CCCC(C)=CC(O)C1C=CC2C(=O)N(c3ccccc3)C(=O)C2N1Nc1ccccc1F (stereo not given),0.404 (inactive),-0.233,1.7 (inactive),-0.389 (inactive),-0.391 (inactive),-0.789 (inactive),-0.162,-0.199 (inactive),-0.284 (inactive),0.83,0.154,0.0094,0.443,0.381,-0.93,-0.143,-0.507 (inactive),-0.271,-0.426,0.598 (inactive)
C=C(/C(=C/C[C@H](OC(=O)c1ccncc1)c1cccc(OCCO)c1)c1cnc2ccccc2c1)C(C)C,-0.599 (inactive),-0.0046,6.01 (inactive),2.44 (inactive),-2.09 (inactive),0.626 (inactive),-0.787,-4.67 (inactive),-0.946 (inactive),-1.49,-1.69,-1.31,-3.17,-3.07,-2.93,-0.437,-0.649 (inactive),-0.0462,-0.888,-1.68 (inactive)
COCC(=C=CC[C@H](O)c1cccc(OCCO)c1)C[C@H](O)COCc1ccccc1,-0.0371 (inactive),0.213,9.2 (active),1.07 (inactive),0.307 (inactive),0.404 (inactive),-0.234,-0.436 (inactive),-0.797 (inactive),-1.39,0.276,-0.48,0.0978,0.103,-0.557,-0.487,-0.3 (inactive),0.191,-0.701,-0.359 (inactive)
C=CCC(OC(C)=O)[C@@H]1[C@@H](N(Cc2cccc3ccccc23)C(=O)c2cccc3ccccc23)c2cc(OCCCO)ccc2N1C(=O)c1ccc2ccccc2c1 (stereo not given in full),0.0047 (inactive),-0.333,0.529 (inactive),-0.128 (inactive),1.41 (inactive),0.0897 (inactive),0.914,-2.77 (inactive),-1.09 (inactive),-2.66,-0.0249,0.521,-0.184,-0.189,0.0694,2.48,-0.419 (inactive),0.489,0.591,0.933 (inactive)
C=CCC(OC(C)=O)[C@@H]1[C@@H](N(Cc2ccc(-c3cccc(C(F)(F)F)c3)o2)C(=O)c2ccc(C)cc2)c2cc(OCCCO)ccc2N1C(=O)Cc1ccc(OC)cc1 (stereo not given in full),2.06 (inactive),0.0934,2.58 (inactive),0.0001 (inactive),0.636 (inactive),0.432 (inactive),0.194,-1.44 (inactive),0.641 (inactive),0.233,1.22,0.608,2.12,-0.155,0.002,3.98,0.557 (inactive),-0.245,-0.83,1.25 (inactive)
[N-]=[N+]=NC[C@H](Cc1ccccc1)NC(=O)c1ccccc1,1.44 (inactive),0.0606,0.0465 (inactive),0.872 (inactive),0.264 (inactive),0.432 (inactive),-0.282,0.192 (inactive),-0.441 (inactive),0.122,0.431,0.474,0.611,0.357,0.661,0.581,0.219 (inactive),-0.0299,0.171,1.19 (inactive)
Cc1cccc([C@H]2C[C@H]3C(I)=C[C@@H]2C(=O)[C@]32CO2)c1,-0.894 (inactive),-0.0559,-0.0459 (inactive),0.0962 (inactive),0.0129 (inactive),-0.0624 (inactive),0.0314,-0.942 (inactive),-0.0919 (inactive),-0.835,-0.985,-0.176,-0.902,-3.19,-3.12,-1.45,0.224 (inactive),-0.889,-0.753,-0.109 (inactive)
CC1CC/C=C\[C@H]2OC34C=CCN(C(C)(C)C)C(=O)[C@H]3N(C(CO)C(C)C)C(=O)[C@@H]4C2C(=O)O1 (stereo not given in full),-0.281 (inactive),-0.142,0.462 (inactive),0.451 (inactive),0.44 (inactive),0.404 (inactive),-0.248,1.31 (inactive),-0.568 (inactive),2.34,0.0643,0.385,-0.554,1.61,0.136,-0.976,-0.295 (inactive),-0.622,-0.516,-0.266 (inactive)
C=C(COC)C(=O)CC[C@H](OC(C)=O)c1ccc(OCCO)cc1,1.5 (inactive),-0.0984,4.92 (inactive),-1.68 (inactive),1.91 (inactive),-1.85 (inactive),0.534,-2.84 (inactive),-1.63 (inactive),-2.22,-0.522,1.72,-0.974,-2.6,-0.887,0.692,-0.213 (inactive),-0.0964,1.3,0.0933 (inactive)
COCCCNC(=O)[C@@]1(Sc2ccc(C)cc2)CC(=O)N(C(C)C)[C@@H]1c1ccc(CO)cc1I,-0.158 (inactive),0.0445,6.72 (inactive),-0.602 (inactive),0.349 (inactive),-1.49 (inactive),1.61,1.77 (inactive),-1.47 (inactive),-0.854,0.781,1.74,-1.16,-2.2,-2.38,0.544,-0.0068 (inactive),-0.205,-2.75,0.534 (inactive)
